Assay results taken from PubChem BioAssay (NCI).
Compounds without any hit were thinned out: in the full panel of roughly 83,000, 20% have a hit.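 Percent growth is the endpoint: 0 to 100 indicates growth inhibition (40 means 60% inhibition), 0 means no net growth, and negative values indicate cell death.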 Unmarked numbers belong to inactive results. Calls of active or inactive are those of the source. The calls were made as follows: active = growth percent below 10; inactive = the rest.

Assays:
Assay in all cases: NCI-60 one-dose screen, 48 h (100 = growth as untreated, 0 = no growth, -100 = all killed)
Details in all cases: 10 µM unless noted
NCI-H23 lung = system: NCI-H23 lung
NCI-H226 lung = system: NCI-H226 lung
NCI-H322M lung = system: NCI-H322M lung
HOP-62 NSCLC = system: HOP-62 NSCLC
NCI-H460 lung = system: NCI-H460 lung
HOP-92 NSCLC = system: HOP-92 NSCLC
NCI-H522 lung = system: NCI-H522 lung
A549/ATCC NSCLC = system: A549/ATCC NSCLC
786-0 renal = system: 786-0 renal
COLO 205 colon = system: COLO 205 colon
DU-145 prostate = system: DU-145 prostate
MALME-3M melanoma = system: MALME-3M melanoma
MDA-MB-231 breast = system: MDA-MB-231 breast
SF-268 CNS = system: SF-268 CNS
SF-295 CNS = system: SF-295 CNS
SF-539 CNS = system: SF-539 CNS
UACC-257 melanoma = system: UACC-257 melanoma
M14 melanoma = system: M14 melanoma
K-562 leukemia = system: K-562 leukemia
RXF 393 renal = system: RXF 393 renal

| SMILES | growth (NCI-H23 lung) | growth (NCI-H226 lung) | growth (NCI-H322M lung) | growth (HOP-62 NSCLC) | growth (NCI-H460 lung) | growth (HOP-92 NSCLC) | growth (NCI-H522 lung) | growth (A549/ATCC NSCLC) [%] | growth (786-0 renal) | growth (COLO 205 colon) | growth (DU-145 prostate) | growth (MALME-3M melanoma) | growth (MDA-MB-231 breast) | growth (SF-268 CNS) | growth (SF-295 CNS) [%] | growth (SF-539 CNS) | growth (UACC-257 melanoma) | growth (M14 melanoma) | growth (K-562 leukemia) | growth (RXF 393 renal) |
| --- | --- | --- | --- | --- | --- | --- | --- | --- | --- | --- | --- | --- | --- | --- | --- | --- | --- | --- | --- | --- |
| COc1cc2nnc3c4cccnc4[nH]c3c2cc1OC | 89.6% | 40.5% | 110% | 96.9% | 25.6% | -40.8% (active) | -75.7% (active) | 47.2 | 7.43% (active) | 50.2% | 37.6% | -3.59% (active) | 45.9% | 19.4% | 67.4 | 54.9% | -33.4% (active) | 81.2% | – | – |
| COc1cc2c(cc1-c1c(C)noc1C)ncc1nc(C3CCC(F)(F)CC3)n([C@H](C)COC(F)F)c12 | 60.1% | 51.1% | 42.6% | 36.9% | 56.4% | – | 30.3% | 40 | 46.9% | 25.1% | 71.4% | 67.5% | 44.1% | 67.4% | 49.3 | 34% | 34.9% | 45.9% | 30.5% | 55.8% |
| CCCCn1c(-c2ccc(C(=O)O/N=C(\N)c3ccc4c(c3)OCO4)cc2)nc(-c2ccccc2)c1-c1ccccc1 | 35.3% | 49.9% | 66.6% | 79.7% | 0.397% (active) | – | -37.1% (active) | 15.7 | 41.9% | 57.5% | 46.4% | 55.6% | 33.1% | 29.4% | 61.4 | 58.1% | 79.9% | 54.1% | -5.48% (active) | 34.7% |
| CCCCC(=O)OCC1OC(n2cnc3c(=S)nc[nH]c32)C(OC(=O)CCCC)C1OC(=O)CCCC (stereo unspecified) | 27.5% | 31.4% | 36.4% | 25.4% | 30.3% | 20.2% | 34.5% | 39.8 | 20.5% | 38.8% | 32% | 49.5% | 35.6% | 39% | 30.3 | 20.2% | – | 10.4% | – | – |
| Cn1cc(-c2nonc2-c2c[nH]c3ccccc23)c2cccnc21 | 54.4% | 30.2% | 88.6% | 36.5% | 21.6% | – | 18.4% | 36.2 | 65.8% | 37.6% | 67.7% | 50.5% | 59.6% | 56.5% | 51.4 | 41.9% | 55% | 21.2% | 12.7% | 36.1% |
| COc1ccc(SC2c3ccc(C)cc3Oc3nc(N)c(C#N)c(N)c32)cc1 (stereo unspecified) | -43.8% (active) | -63.9% (active) | 5.34% (active) | -10.6% (active) | -49.6% (active) | – | -90.3% (active) | 19.9 | -95.4% (active) | -66.5% (active) | -88.3% (active) | -87.6% (active) | -86.5% (active) | 2.01% (active) | 44.8 | -75.4% (active) | -74.8% (active) | -76.5% (active) | – | -69.2% (active) |
| Cc1cc2nc3[nH]c4ccccc4c3nc2cc1C | 99.6% | 96.1% | 98.7% | 94.2% | 93.8% | 67.2% | 94% | 87.2 | 79.3% | 88% | 79.4% | 76.6% | 64.4% | 74.6% | 102 | 70.7% | – | 101% | – | – |
| CC[C@@H]1O[C@H](O[C@@H](c2cnc[nH]2)[C@H](NC(=O)c2nc([C@H](CC(N)=O)NC[C@@H](N)C(N)=O)nc(N)c2C)C(=O)N[C@H](C)[C@H](O)[C@H](C)C(=O)N[C@@H](C(=O)NCCc2nc(-c3nc(C(=O)NCCCCN=C(N)N)cs3)cs2)[C@@H](C)O)[C@H](O[C@@H]2O[C@H](CO)[C@H](O)[C@H](OC(N)=O)[C@@H]2O)[C@H](C)[C@@H]1C | 20.9% | 13% | 105% | 15.6% | 12.5% | 11.4% | – | 36.6 | 25.4% | 64.2% | 49.4% | 45% | 88.7% | 23.1% | – | – | 70.9% | 39.2% | 82% | – |
| CC1=C(O)C(=O)C(C(C#N)(C#N)C(C#N)C#N)C1 (stereo unspecified) | 92.4% | 96.4% | 85.8% | 108% | 102% | – | 85.8% | 101 | 106% | 105% | 94.7% | 113% | 124% | 84.4% | 101 | 104% | 105% | 101% | – | 110% |
